Calls of active or inactive are those of the source. How the source made its calls: active means hit-call score of the fitted dose curve at least 0.9, where 1 is the maximum; inactive means score below 0.9.
Legend:
[1] = read-out: TIMP metallopeptidase inhibitor 2 (TIMP2), TIMP2 (gene 7077); assay: BSK_KF3CT_TIMP2: BioMAP Diversity Plus: KF3CT Assay for TIMP metallopeptidase inhibitor 2 (TIMP2) Biomarker Activity (AID 2283071); conditions: primary human keratinocytes with fibroblasts; actives raise or lower the signal
Procedure, shortened: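 Co-culture of human primary keratinocytes and foreskin fibroblasts, measured 24 h after chemical dosing. TIMP-2 quantified by ELISA and fitted in both directions relative to DMSO. Cytotoxicity checked in parallel cultures by SRB total-protein staining.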

[2] = read-out: Transforming growth factor beta 1 (TGFb1), TGFB1 (gene 7040); assay: BSK_KF3CT_TGFb1: BioMAP Diversity Plus: KF3CT Assay for Transforming growth factor beta 1 (TGFb1) Biomarker Activity (AID 2283072); conditions: primary human keratinocytes with fibroblasts; actives raise or lower the signal
Procedure, shortened: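 Human keratinocyte/foreskin fibroblast co-culture; TGF-b1 measured by ELISA 24 h after dosing, fitted bidirectionally versus DMSO. Cytotoxicity checked in parallel cultures by total protein (SRB staining, 560 nm).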

[3] = read-out: C-C motif chemokine 2 (Homo sapiens) (UniProt P13500); assay: BSK_KF3CT_MCP1: BioMAP Diversity Plus: KF3CT Assay for Monocyte Chemoattractant Protein 1 (MCP1/CCL2) Biomarker Activity (AID 2283073); conditions: primary human keratinocytes with fibroblasts; actives raise or lower the signal
Procedure, shortened: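 ELISA readout of MCP-1 after 24 h chemical dosing of a human skin primary co-culture of keratinocytes and foreskin fibroblasts. Activity was fitted in both directions against DMSO.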

[4] = read-out: Matrix Metallopeptidase 9 (MMP9), MMP9 (gene 4318); assay: BSK_KF3CT_MMP9: BioMAP Diversity Plus: KF3CT Assay for Matrix Metallopeptidase 9 (MMP9) Biomarker Activity (AID 2283074); conditions: primary human keratinocytes with fibroblasts; actives raise or lower the signal;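 on AC50: MMP9 protein level quantified by ELISA in the co-culture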
Procedure, shortened: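 Human keratinocyte and foreskin fibroblast co-culture exposed to chemicals for 24 h; MMP9 biomarker measured by ELISA, bidirectional fitting relative to DMSO; cytotoxicity tracked by SRB total protein staining in parallel cultures.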

[5] = read-out: urokinase plasminogen activator (uPA), PLAU (gene 5328); assay: BSK_KF3CT_uPA: BioMAP Diversity Plus: KF3CT Assay for urokinase plasminogen activator (uPA) Biomarker Activity (AID 2283075); conditions: primary human keratinocytes with fibroblasts; actives raise or lower the signal
Procedure, shortened: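 Primary human keratinocyte/foreskin fibroblast co-culture exposed to chemical; uPA measured by ELISA at 24 h. Bidirectional fit versus DMSO, with parallel SRB total-protein staining for cytotoxicity.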

CD40, CD40 (gene 958) [6] = assay: BSK_LPS_CD40: BioMAP Diversity Plus: LPS Assay for CD40 Biomarker Activity (AID 2283076); conditions: primary human HUVEC with PBMC; actives raise or lower the signal
Procedure, shortened: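 Cells were dosed, incubated 24 h, then assayed for CD40 by ELISA. Gain or loss of signal was analysed relative to DMSO controls. The culture paired human umbilical vein endothelium with peripheral blood mononuclear cells.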

[7] = read-out: E-selectin (Homo sapiens) (UniProt P16581); assay: BSK_LPS_Eselectin: BioMAP Diversity Plus: LPS Assay for Eselectin Biomarker Activity (AID 2283077); conditions: primary human HUVEC with PBMC; actives raise or lower the signal
Procedure, shortened: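 Primary human vascular co-culture (endothelium plus PBMC) was dosed with chemical, then E-selectin quantified by ELISA at 24 h. Endpoint values derive from bidirectional curve fitting relative to DMSO.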

[8] = read-out: Interleukin-8 (IL8), CXCL8 (gene 3576); assay: BSK_LPS_IL8: BioMAP Diversity Plus: LPS Assay for Interleukin-8 (IL8) Biomarker Activity (AID 2283078); conditions: primary human HUVEC with PBMC; actives raise or lower the signal
Procedure, shortened: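 Readout is IL-8 by ELISA, taken 24 h after compounds were added to LPS-stimulated endothelial/PBMC co-cultures. Both increases and decreases relative to DMSO control were scored through bidirectional fitting.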

[9] = BSK_LPS_SRB: Viability Assessment in the BioMAP Diversity Plus: LPS Assay (AID 2283079); conditions: primary human HUVEC with PBMC;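 further: total protein by sulforhodamine B absorbance as a cytotoxicity measure; measured one day after compound addition; fitted in both directions against DMSO so loss or gain of signal counts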
Procedure, shortened: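 Readout is SRB absorbance at 560 nm (0.1% stain, TCA-fixed parallel cultures) as a total-protein cytotoxicity measure. Cells: primary human umbilical vein endothelium plus peripheral blood mononuclear cells, 24 h after chemical exposure; DMSO served as baseline.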

[10] = read-out: Interleukin-1 alpha (IL1a), IL1A (gene 3552); assay: BSK_LPS_IL1a: BioMAP Diversity Plus: LPS Assay for Interleukin-1 alpha (IL1a) Biomarker Activity (AID 2283080); conditions: primary human HUVEC with PBMC; actives raise or lower the signal
Procedure, shortened: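 ELISA read-out of IL-1 alpha from a human primary vascular co-culture (endothelium plus PBMC) under LPS, sampled 24 hours post-dosing. Activity was fitted in both directions relative to DMSO controls.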

[11] = BSK_LPS_PGE2: BioMAP Diversity Plus: LPS Assay for Prostaglandin E2 (PGE2) Biomarker Activity (AID 2283082); conditions: primary human HUVEC with PBMC; actives raise or lower the signal;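 on AC50: secreted prostaglandin E2 measured by ELISA in LPS-stimulated co-culture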
Procedure, shortened: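 HUVEC plus human PBMC co-culture stimulated with LPS; secreted PGE2 quantified by ELISA 24 h after chemical dosing. Activity fitted bidirectionally against DMSO baseline; parallel SRB staining (0.1% SRB after 10% TCA fixation, 560 nm) flags overt cytotoxicity.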

[12] = read-out: Macrophage colony-stimulating factor (MCSF), CSF1 (gene 1435); assay: BSK_LPS_MCSF: BioMAP Diversity Plus: LPS Assay for Macrophage colony-stimulating factor (MCSF) Biomarker Activity (AID 2283083); conditions: primary human HUVEC with PBMC; actives raise or lower the signal
Procedure, shortened: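 ELISA readout of M-CSF after 24 h compound exposure in a human endothelial/PBMC co-culture. Activity, in either direction, is fitted relative to DMSO vehicle.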

[13] = read-out: Tissue Factor, F3 (gene 2152); assay: BSK_LPS_TissueFactor: BioMAP Diversity Plus: LPS Assay for Tissue Factor Biomarker Activity (AID 2283084); conditions: primary human HUVEC with PBMC; actives raise or lower the signal
Procedure, shortened: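 ELISA signal for cell-surface Tissue Factor (CD142) was read 24 h after compound dosing of an LPS-stimulated human endothelial–PBMC primary co-culture. Gain or loss of signal was scored relative to DMSO.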

[14] = read-out: Tumor necrosis factor (Homo sapiens) (UniProt P01375); assay: BSK_LPS_TNFa: BioMAP Diversity Plus: LPS Assay for Tumour Necrosis Factor alpha (TNFa) Biomarker Activity (AID 2283085); conditions: primary human HUVEC with PBMC; actives raise or lower the signal
Procedure, shortened: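 Human umbilical vein endothelial cells co-cultured with PBMC and stimulated with LPS. TNFa was measured by ELISA 24 h after chemical dosing, fitted bidirectionally relative to DMSO.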

[15] = read-out: Vascular cell adhesion molecule 1 (VCAM1), VCAM1 (gene 7412); assay: BSK_LPS_VCAM1: BioMAP Diversity Plus: LPS Assay for Vascular cell adhesion molecule 1 (VCAM1) Biomarker Activity (AID 2283086); conditions: primary human HUVEC with PBMC; actives raise or lower the signal
Procedure, shortened: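 Human umbilical vein endothelial cells co-cultured with PBMC and stimulated with LPS; VCAM-1 measured by ELISA 24 h after dosing. Bidirectional curve fitting against DMSO baseline; cytotoxicity tracked in parallel by SRB total-protein staining.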

CD40, CD40 (gene 958) [16] = assay: BSK_SAg_CD40: BioMAP Diversity Plus: SAg Assay for CD40 Biomarker Activity (AID 2283088); conditions: primary human HUVEC with PBMC; actives raise or lower the signal
Procedure, shortened: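 Compounds were dosed onto a human primary endothelial–PBMC co-culture, and after 24 h CD40 was quantified by ELISA using a fluorescence signal. Activity in either direction was fitted relative to DMSO.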

CD69, CD69 (gene 969) = assay: BSK_SAg_CD69: BioMAP Diversity Plus: SAg Assay for CD69 Biomarker Activity (AID 2283089); conditions: primary human HUVEC with PBMC; actives raise or lower the signal;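 on AC50: cell surface CD69 protein quantified by ELISA with fluorescence detection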
Procedure, shortened: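 ELISA, fluorescence read-out: CD69 on human umbilical vein endothelial cell + PBMC co-culture, 24 h post-dosing. Gain or loss of signal fitted bidirectionally against DMSO baseline.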

[17] = read-out: Monocyte Chemoattractant Protein-1 (MCP1), CCL2 (gene 6347); assay: BSK_SAg_MCP1: BioMAP Diversity Plus: SAg Assay for Monocyte Chemoattractant Protein-1 (MCP1) Biomarker Activity (AID 2283090); conditions: primary human HUVEC with PBMC; actives raise or lower the signal
Procedure, shortened: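 MCP-1 levels in the endothelial–PBMC SAg co-culture were quantified by ELISA at 24 h post-dosing; both increases and decreases versus DMSO scored. Cytotoxicity monitored by SRB total protein in parallel cultures.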

[18] = read-out: Monocyte Chemoattractant Protein-1 (MCP1), CCL2 (gene 6347); assay: BSK_LPS_MCP1: BioMAP Diversity Plus: LPS Assay for Monocyte Chemoattractant Protein-1 (MCP1) Biomarker Activity (AID 2283081); conditions: primary human HUVEC with PBMC; actives raise or lower the signal
Procedure, shortened: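 Human endothelial–PBMC co-cultures were dosed with chemical, then LPS-driven MCP-1 levels were quantified by ELISA at 24 h. Activity in either direction was fitted versus DMSO negative control.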

CD38, CD38 (gene 952) = assay: BSK_SAg_CD38: BioMAP Diversity Plus: SAg Assay for CD38 Biomarker Activity (AID 2283087); conditions: primary human HUVEC with PBMC; actives raise or lower the signal
Procedure, shortened: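 Human HUVEC plus PBMC co-culture stimulated with superantigen; CD38 measured by ELISA 24 h after chemical dosing. Fluorescence read-out, bidirectional fit against DMSO; cytotoxicity tracked in parallel by SRB and Alamar Blue.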

Sequence of Tumor necrosis factor (Homo sapiens) (P01375 whole entry, looked up): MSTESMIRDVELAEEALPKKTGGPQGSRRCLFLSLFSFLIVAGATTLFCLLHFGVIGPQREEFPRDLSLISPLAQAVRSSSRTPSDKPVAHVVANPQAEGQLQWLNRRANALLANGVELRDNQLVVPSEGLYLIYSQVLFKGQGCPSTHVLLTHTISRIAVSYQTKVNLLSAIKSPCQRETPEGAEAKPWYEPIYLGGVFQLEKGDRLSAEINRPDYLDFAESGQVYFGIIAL
Sequence of E-selectin (Homo sapiens) (P16581 whole entry, looked up): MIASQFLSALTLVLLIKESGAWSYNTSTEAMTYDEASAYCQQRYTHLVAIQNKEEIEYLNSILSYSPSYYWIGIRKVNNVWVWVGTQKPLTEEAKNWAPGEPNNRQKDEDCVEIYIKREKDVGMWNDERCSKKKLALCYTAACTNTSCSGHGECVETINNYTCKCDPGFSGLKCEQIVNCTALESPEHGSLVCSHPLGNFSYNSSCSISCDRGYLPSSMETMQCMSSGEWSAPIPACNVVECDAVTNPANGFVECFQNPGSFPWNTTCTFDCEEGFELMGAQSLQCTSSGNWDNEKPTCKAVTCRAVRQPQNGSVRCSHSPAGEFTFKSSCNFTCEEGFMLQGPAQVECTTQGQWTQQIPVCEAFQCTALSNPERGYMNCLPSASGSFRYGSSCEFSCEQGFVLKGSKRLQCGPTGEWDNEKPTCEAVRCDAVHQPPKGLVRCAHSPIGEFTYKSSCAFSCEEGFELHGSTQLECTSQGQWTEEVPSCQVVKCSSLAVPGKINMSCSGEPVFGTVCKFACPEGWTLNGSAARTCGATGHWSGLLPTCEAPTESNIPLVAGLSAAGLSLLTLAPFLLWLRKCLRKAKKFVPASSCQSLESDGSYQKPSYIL

Q: What does the source list for COc1cc(C(=O)NC2CCN(C)CC2)ccc1Nc1ncc2c(n1)N(C1CCCC1)CC(F)(F)C(=O)N2C?
A: AC50 [1]: 28.9 µM (active); AC50 [2]: 29.8 µM (active); AC50 [3]: 5.37 µM (active); AC50 [4]: 18.6 µM (active); AC50 [5]: 27.1 µM (active); AC50 (CD40, CD40 (gene 958) [6]): 10.1 µM (active); AC50 [7]: 22.6 µM (active); AC50 [8]: 18.6 µM (active); AC50 [9]: 8.37 µM (active); AC50 [10]: 6.03 µM (active); AC50 [11]: 5.48 µM (active); AC50 [12]: 14 µM (active); AC50 [13]: 12.1 µM (active); AC50 [14]: 15.1 µM (active); AC50 [15]: 11.2 µM (active); AC50 (CD40, CD40 (gene 958) [16]): 16.6 µM (active); AC50 (CD69, CD69 (gene 969)): 10.8 µM (active); AC50 [17]: 13.9 µM (active)

Q: Which outcome [1] does the source give for COc1cccc([C@H](O)C2CCN(CCc3ccc(F)cc3)CC2)c1OC here?
A: The outcome was “inactive”.

Q: And the outcome [2]?
A: The outcome was “inactive”.

Q: What about the outcome [3] of the same compound?
A: The outcome was “inactive”.

Q: And the outcome [4]?
A: Its outcome is “inactive”.

Q: And the outcome [5]?
A: Its outcome is “inactive”.

Q: And the outcome (CD40, CD40 (gene 958) [6])?
A: The outcome was “inactive”.

Q: And the outcome [7]?
A: Its outcome is “inactive”.

Q: And the outcome [8]?
A: Its outcome is “inactive”.

Q: And the outcome [9]?
A: Its outcome is “inactive”.

Q: And the outcome [10]?
A: The outcome was “inactive”.

Q: What about the outcome [18] of the same compound?
A: Its outcome is “inactive”.

Q: What about the outcome [11] of the same compound?
A: The outcome was “inactive”.

Q: And the outcome [12]?
A: The outcome was “inactive”.

Q: What about the outcome [13] of the same compound?
A: The outcome was “inactive”.

Q: And the outcome [14]?
A: The outcome was “inactive”.

Q: And the outcome [15]?
A: The outcome was “inactive”.

Q: What about the outcome (CD40, CD40 (gene 958) [16]) of the same compound?
A: Its outcome is “inactive”.

Q: What about the outcome (CD69, CD69 (gene 969)) of the same compound?
A: The outcome was “inactive”.

Q: What about the outcome [17] of the same compound?
A: Its outcome is “inactive”.

Q: Which results are given for CCCCCCCCN(C)CCCCCCCC?
A: outcome [1]: inactive; outcome [2]: inactive; outcome [3]: inactive; outcome [4]: inactive; outcome [5]: inactive; outcome (CD40, CD40 (gene 958) [6]): inactive; outcome [7]: inactive; outcome [8]: inactive; outcome [9]: inactive; outcome [10]: inactive; outcome [11]: inactive; outcome [12]: inactive; outcome [13]: inactive; outcome [14]: inactive; outcome [15]: inactive; outcome (CD38, CD38 (gene 952)): inactive; outcome (CD40, CD40 (gene 958) [16]): inactive; outcome (CD69, CD69 (gene 969)): inactive; outcome [17]: inactive
